# PubChem BioAssay (NCI)
# Compounds without any hit were thinned out: in the full panel of roughly 83,000, 20% have a hit.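 In brief: 96-well plates, 48 h treatment, single concentration, percent growth endpoint.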 Active and inactive are the calls of the source. How the source made its calls: active means growth percent below 10; inactive means the rest.
# Test system: HL-60(TB) leukemia
# Experiment: NCI-60 one-dose screen, 48 h (100 = growth as untreated, 0 = no growth, -100 = all killed)
# Details: 10 µM unless noted
row,Structure (SMILES),growth
1,CCCn1cnc2c(c1=N)C(c1ccc(OC)cc1)c1sc3c(C)cccc3c1O2 (stereo not drawn),0.388% (active)
2,CCNCCOc1ccc(/C(=C(/CC)c2ccc(Cl)cc2)c2ccc(OCCCN(C)C)cc2)cc1,-61.5% (active)
3,CC(=O)Oc1ccc(CCN2C(=O)CSC2=S)cc1,57% (inactive)
4,O=C(Nc1ccccc1)Nc1nc2ccc([N+](=O)[O-])cc2s1,-35.9% (active)
5,C[C@@H](Nc1ncnc2ccc(-c3cnc(Cl)c(NS(C)(=O)=O)c3)cc12)c1ccccc1,39% (inactive)
6,CS(=O)c1nccc(-c2c(-c3ccc(F)c(OCCc4ccc(F)cc4)c3)nc3sccn23)n1 (stereo not drawn),-13.4% (active)
7,CCOC(=O)c1c(Nc2ccccc2)nn2c(-c3ccc(OC)c(OC)c3)ccnc12,43.3% (inactive)
8,CCN1C(=O)N(CC)C2SC(N/N=C/c3ccccc3F)=NC21 (stereo not drawn),0.098% (active)
9,O=C(CSc1nnc(-c2ccc3nc(-c4ccc(Cl)cc4)[nH]c3c2)o1)Nc1ccc(C(=O)/C=C/c2ccc(Cl)cc2)cc1,86% (inactive)
10,O=C(c1cccc(F)c1)n1ccc2cc(NC(=S)Nc3cccnc3)ccc21,85.8% (inactive)
11,CC1(C)CC[C@]2(C(=O)N3CCOCC3)CC[C@]3(C)C(=CC[C@@H]4[C@@]5(C)C/C(=C/c6ccccn6)C(=O)C(C)(C)[C@@H]5CC[C@]43C)[C@@H]2C1,6.91% (active)
12,CN1CCN(Cc2ccc(NC(=O)c3cncc(C#Cc4cnc5ccc(OCC(F)F)nn45)c3)cc2C(F)(F)F)CC1,-52.2% (active)
13,O=C1[C@H]2Cc3c([nH]c4ccccc34)[C@H](c3ccc(Br)cc3)N2C(=O)CN1C1CCN(CC2CCCCC2)CC1,56.9% (inactive)
